Here are results for nine molecules from PubChem BioAssay (NCI).

Some test systems named below: DU-145 prostate; K-562 leukemia; MALME-3M melanoma; RXF 393 renal; SF-268 CNS; SF-295 CNS; SF-539 CNS; UACC-257 melanoma; M14 melanoma; HCT-15 colon; HT29 colon; SNB-75 CNS; SNB-19 CNS; U251 CNS; PC-3 prostate; SK-MEL-5 melanoma; UACC-62 melanoma; SK-MEL-28 melanoma.
Experiment in all cases: NCI-60 one-dose screen, 48 h (100 = growth as untreated, 0 = no growth, -100 = all killed)
Common to all, as to settings: 10 µM unless noted

Structures are written as SMILES. About 83,000 compounds went through this panel and 20% of them were active in at least one assay; those are over-represented in the sample as a whole.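 How to read the values: 0–100, growth inhibition (40 = 60% inhibited); 0, no net growth; -100 to 0, cell death (-40 = 40% of starting cells died; -100 = all dead).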 Unmarked numbers belong to inactive results. Activity calls are given as the source filed them. The calls were made as follows: active = growth percent below 10; inactive = the rest.

Consider `Cc1ccc2c(N)c(C(=O)Nc3ccc(-c4ccccc4)cc3)sc2n1`, for which the growth in the test with DU-145 prostate was 88.4%; in the test with K-562 leukemia, 36.9%; with MALME-3M melanoma, 65.5%; in the test with RXF 393 renal, 30.5%; with SF-268 CNS, 101%; in the test with SF-295 CNS, 45.6%. Further, the growth in the test on SF-539 CNS was 67.7%; with UACC-257 melanoma, 61%; with M14 melanoma, 73.2%; with HCT-15 colon, 58.7%; with HT29 colon, 84.3%; with SNB-75 CNS, 53.8%. The growth was 63.5% with SNB-19 CNS; 85.2% with U251 CNS; 68.5% with PC-3 prostate; 20.3% in the test with SK-MEL-5 melanoma; 72.2% in the test on UACC-62 melanoma; 85.1% in the test on SK-MEL-28 melanoma.
As to `Cc1c(C(=O)NNC(=O)Nc2ccc(Cl)cc2)nnn1-c1ccc(Br)cc1`, the growth with DU-145 prostate was 99.5%; with K-562 leukemia, 92.2%; in the test on MALME-3M melanoma, 90.7%; in the test on RXF 393 renal it was 90.5%; in the test with SF-268 CNS it was 103%; in the test with SF-295 CNS, 98.8%. The growth is 102% in the test with SF-539 CNS; 99% in the test on UACC-257 melanoma; 101% in the test with M14 melanoma; 97% in the test with HCT-15 colon; 97.2% in the test with HT29 colon; 90.2% in the test with SNB-75 CNS. For the same molecule, the growth is 91.4% in the test on SNB-19 CNS; 104% in the test with U251 CNS; 103% in the test on PC-3 prostate; 99.4% with SK-MEL-5 melanoma; 88.7% with UACC-62 melanoma; 96.5% with SK-MEL-28 melanoma.
As for `N#Cc1cnn(C(=O)c2ccccc2Br)c1NC(=O)c1ccc(Br)cc1Cl`, the growth with DU-145 prostate is 108%; in the test with K-562 leukemia it was 105%; in the test with MALME-3M melanoma it was 95.8%; in the test on RXF 393 renal, 100%; with SF-268 CNS it was 116%; with SF-295 CNS, 94.9%. Further, the growth in the test on SF-539 CNS is 96.9%; in the test with UACC-257 melanoma, 98.5%; with M14 melanoma, 101%; in the test with HCT-15 colon it was 101%; with HT29 colon, 104%; in the test on SNB-75 CNS, 106%. The growth in the test with SNB-19 CNS is 97.2%; with U251 CNS, 93.3%; in the test with PC-3 prostate, 103%; in the test on SK-MEL-5 melanoma it was 98.6%; in the test on UACC-62 melanoma, 101%; in the test on SK-MEL-28 melanoma, 103%.
For `Cc1ccc2c(N)c(C(=O)Nc3ccc(OC(F)(F)F)cc3)sc2n1`, the growth with DU-145 prostate is 82.1%; in the test with K-562 leukemia, 9.66% (active); in the test on MALME-3M melanoma, 75.3%; in the test on RXF 393 renal, 86.3%; in the test on SF-268 CNS, 98.9%; in the test on SF-295 CNS it was 42.9%. Further, the growth was 36.5% in the test with SF-539 CNS; 70% in the test on UACC-257 melanoma; 82.9% in the test on M14 melanoma; 61% in the test with HCT-15 colon; 75.2% in the test with HT29 colon; 91.8% in the test with SNB-75 CNS. The growth with U251 CNS was 84.6%; in the test on PC-3 prostate it was 58.4%; in the test on SK-MEL-5 melanoma it was 26%; in the test with UACC-62 melanoma it was 61.2%; in the test with SK-MEL-28 melanoma, 85.5%.
As for `CC(C)c1ccc2c(N)c(C(=O)Nc3cccc(C(F)(F)F)c3)sc2n1`, the growth in the test on DU-145 prostate was 73.4%; with K-562 leukemia it was 8.51% (active); in the test with MALME-3M melanoma, 80.3%; in the test on RXF 393 renal, 42.1%; in the test on SF-268 CNS, 94.2%; with SF-295 CNS, 64.9%. For the same molecule, the growth was 66.6% in the test on SF-539 CNS; 90.1% in the test with UACC-257 melanoma; 32.8% in the test with M14 melanoma; -0.908% (active) in the test on HCT-15 colon; 29.2% in the test with HT29 colon; 129% with SNB-75 CNS. In addition, the growth in the test with SNB-19 CNS was 87.3%; in the test with U251 CNS, 71.1%; in the test with PC-3 prostate it was 73.7%; with SK-MEL-5 melanoma, 72.3%; in the test on SK-MEL-28 melanoma, 80.2%.
`COc1cc(-c2cc(-c3cccc(OCC(=O)O)c3)[nH]c(=O)c2C#N)cc(OC)c1OC`: the growth was 111% with DU-145 prostate; 89.8% in the test with K-562 leukemia; 95.9% with MALME-3M melanoma; 100% in the test with RXF 393 renal; 110% in the test on SF-268 CNS; 97.6% in the test with SF-295 CNS. The growth is 93% in the test with SF-539 CNS; 105% in the test with UACC-257 melanoma; 97.6% with M14 melanoma; 100% with HCT-15 colon; 112% with HT29 colon; 116% in the test on SNB-75 CNS. Further, the growth is 92.3% with SNB-19 CNS; 113% in the test with U251 CNS; 97.6% in the test on PC-3 prostate; 99.7% in the test with SK-MEL-5 melanoma; 95.5% with UACC-62 melanoma; 102% in the test on SK-MEL-28 melanoma.
In the case of `C=C1CC[C@@H]2[C@]3(C)COC(c4cn[nH]c4-c4ccccc4)O[C@@H]3CC[C@@]2(C)[C@@H]1C/C=C1/C(=O)OCC1O` (stereo partly drawn), the growth with DU-145 prostate is 5.39% (active); in the test with K-562 leukemia, -10.2% (active); in the test with MALME-3M melanoma it was -81.2% (active); with RXF 393 renal it was -59.4% (active); with SF-268 CNS, 36.5%; with SF-295 CNS, 50.2%. For the same molecule, the growth in the test on SF-539 CNS is -74.8% (active); in the test with UACC-257 melanoma it was 13.5%; in the test on M14 melanoma, -17.5% (active); in the test with HCT-15 colon it was -81% (active); in the test on HT29 colon it was -79% (active); with SNB-75 CNS, 105%. The growth in the test on SNB-19 CNS was 45.3%; in the test on U251 CNS, -18.6% (active); in the test with PC-3 prostate, 33.3%; with SK-MEL-5 melanoma it was -77.2% (active); in the test on UACC-62 melanoma it was -12.7% (active); in the test with SK-MEL-28 melanoma it was -55.2% (active).
With `CCOc1ccc(-c2c(C#N)c(-c3ccc(Cl)cc3)nc3n[nH]c(-c4ccc(Cl)cc4)c23)cc1OC`, the growth in the test with DU-145 prostate is 64.9%; in the test with K-562 leukemia it was 9.47% (active); in the test with MALME-3M melanoma it was 46.7%; in the test with RXF 393 renal, 47.4%; with SF-268 CNS it was 72.9%; in the test with SF-295 CNS, 75.7%. The growth in the test on SF-539 CNS is 62.6%; in the test on UACC-257 melanoma, 54.4%; in the test on M14 melanoma it was 60%; with HCT-15 colon, 19.6%; in the test with HT29 colon, 34.2%; with SNB-75 CNS, 58.5%. The growth in the test on SNB-19 CNS was 77%; in the test on U251 CNS, 62.9%; in the test on PC-3 prostate it was 28%; in the test with SK-MEL-5 melanoma it was 28.2%; in the test on SK-MEL-28 melanoma it was 60.2%.
Consider `CC(=O)Oc1ccccc1C(=O)[Se]CC(=O)Nc1cccc(C(F)(F)F)c1`, for which the growth in the test on DU-145 prostate is 8.88% (active); in the test with K-562 leukemia it was 18.6%; with MALME-3M melanoma it was -92.8% (active); in the test with RXF 393 renal it was -25.5% (active); in the test with SF-268 CNS, 2.38% (active); in the test on SF-295 CNS, -76.8% (active). Moreover, the growth in the test on SF-539 CNS was -90.1% (active); in the test on UACC-257 melanoma, -24.2% (active); in the test with M14 melanoma it was -37.4% (active); in the test on HCT-15 colon it was -79.8% (active); in the test with HT29 colon, -38.7% (active); in the test on SNB-75 CNS, -39.2% (active). The growth with SNB-19 CNS is -78.5% (active); in the test on U251 CNS, -48.3% (active); with PC-3 prostate, 24.9%; with SK-MEL-5 melanoma, -86.4% (active); in the test on SK-MEL-28 melanoma, -58.8% (active).
